From PubChem BioAssay (EPA / NIEHS)
Activity calls are given as the source filed them. The calls were made as follows: active = hit-call score of the fitted dose curve at least 0.9, where 1 is the maximum; inactive = score below 0.9.

How the values were obtained:
[1] = read-out: Interleukin-6 (IL6), IL6 (gene 3569); experiment: BSK_CASM3C_IL6: BioMAP Diversity Plus: CASM3C Assay for Interleukin-6 (IL6) Biomarker Activity for (AID 2283040); conditions: primary human coronary artery smooth muscle cells; actives raise or lower the signal
[2] = read-out: Tissue plasminogen activator (tPA), PLAT (gene 5327); experiment: BSK_BE3C_tPA: BioMAP Diversity Plus: BE3C Assay for Tissue plasminogen activator (tPA) Biomarker Activity (AID 2283041); conditions: primary human bronchial epithelial cells; actives raise or lower the signal
Summary of the method: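 Primary human lung bronchial epithelial cultures receive test chemical; after 24 h, tPA is quantified by ELISA, and gain or loss of signal is fitted bidirectionally relative to DMSO baseline.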

[3] = read-out: Interleukin-8 (IL8), CXCL8 (gene 3576); experiment: BSK_CASM3C_IL8: BioMAP Diversity Plus: CASM3C Assay for Interleukin-8 (IL8) Biomarker Activity (AID 2283042); conditions: primary human coronary artery smooth muscle cells; actives raise or lower the signal;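 also: IL-8 protein level quantified by ELISA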
[4] = read-out: Human Leukocyte Antigen - DR isotype (HLADR), HLA-DRA (gene 3122); experiment: BSK_CASM3C_HLADR: BioMAP Diversity Plus: CASM3C Assay for Human Leukocyte Antigen - DR isotype (HLADR) Biomarker Activity (AID 2283043); conditions: primary human coronary artery smooth muscle cells; actives raise or lower the signal;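 also: cell-surface HLA-DR protein level quantified by ELISA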
[5] = read-out: Macrophage colony-stimulating factor (MCSF), CSF1 (gene 1435); experiment: BSK_CASM3C_MCSF: BioMAP Diversity Plus: CASM3C Assay for Macrophage colony-stimulating factor (MCSF) Biomarker Activity (AID 2283044); conditions: primary human coronary artery smooth muscle cells; actives raise or lower the signal;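 also: M-CSF protein amount quantified by ELISA after 24 h exposure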
[6] = read-out: Low-density lipoprotein receptor (LDLR), LDLR (gene 3949); experiment: BSK_CASM3C_LDLR: BioMAP Diversity Plus: CASM3C Assay for Low-density lipoprotein receptor (LDLR) Biomarker Activity (AID 2283045); conditions: primary human coronary artery smooth muscle cells; actives raise or lower the signal;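 also: LDLR protein level on the cell surface quantified by ELISA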
[7] = read-out: Monocyte Chemoattractant Protein-1 (MCP1), CCL2 (gene 6347); experiment: BSK_CASM3C_MCP1: BioMAP Diversity Plus: CASM3C Assay for Monocyte Chemoattractant Protein-1 (MCP1) Biomarker Activity (AID 2283046); conditions: primary human coronary artery smooth muscle cells; actives raise or lower the signal;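 also: MCP-1 level quantified by ELISA 24 h after dosing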
[8] = BSK_CASM3C_Proliferation: Cell Proliferation Assessment in the BioMAP Diversity Plus: CASM3C Assay (AID 2283047); conditions: primary human coronary artery smooth muscle cells;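 also: sulforhodamine B total protein stain as relative cell number at 560 nm; sub-confluent cells exposed 48 h before staining; fitted both ways against DMSO so gain or loss of cell number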
[9] = read-out: Monokine induced gamma interferon (MIG), CXCL9 (gene 4283); experiment: BSK_CASM3C_MIG: BioMAP Diversity Plus: CASM3C Assay for Monokine induced gamma interferon (MIG) Biomarker Activity (AID 2283048); conditions: primary human coronary artery smooth muscle cells; actives raise or lower the signal;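 also: MIG protein level measured by ELISA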
[10] = read-out: serum amyloid A (SAA), SAA1 (gene 6288); experiment: BSK_CASM3C_SAA: BioMAP Diversity Plus: CASM3C Assay for serum amyloid A (SAA) Biomarker Activity (AID 2283049); conditions: primary human coronary artery smooth muscle cells; actives raise or lower the signal;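 also: SAA protein level quantified by ELISA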
[11] = BSK_CASM3C_SRB: Viability Assessment in the BioMAP Diversity Plus: CASM3C Assay (AID 2283050); conditions: primary human coronary artery smooth muscle cells;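 also: total protein by SRB staining as cytotoxicity measure in parallel cultures; cells exposed to compound for 24 h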
[12] = read-out: Thrombomodulin, THBD (gene 7056); experiment: BSK_CASM3C_Thrombomodulin: BioMAP Diversity Plus: CASM3C Assay for Thrombomodulin Biomarker Activity (AID 2283051); conditions: primary human coronary artery smooth muscle cells; actives raise or lower the signal;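 also: thrombomodulin protein level measured by ELISA 24 h after dosing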
[13] = read-out: Tissue Factor, F3 (gene 2152); experiment: BSK_CASM3C_TissueFactor: BioMAP Diversity Plus: CASM3C Assay for Tissue Factor Biomarker Activity (AID 2283052); conditions: primary human coronary artery smooth muscle cells; actives raise or lower the signal;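 also: cell surface tissue factor protein level read by ELISA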
[14] = read-out: Interferon-gamma inducible Protein 10 (IP10), CXCL10 (gene 3627); experiment: BSK_hDFCGF_IP10: BioMAP Diversity Plus: hDFCGF Assay for Interferon-gamma inducible Protein 10 (IP10) Biomarker Activity (AID 2283053); conditions: primary human foreskin fibroblasts; actives raise or lower the signal
Summary of the method: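 Primary foreskin fibroblasts, human; 24 h compound exposure; IP-10 by ELISA; bidirectional fit vs DMSO.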

[15] = read-out: Urokinase-type plasminogen activator receptor (uPAR), PLAUR (gene 5329); experiment: BSK_CASM3C_uPAR: BioMAP Diversity Plus: CASM3C Assay for Urokinase-type plasminogen activator receptor (uPAR) Biomarker Activity (AID 2283054); conditions: primary human coronary artery smooth muscle cells; actives raise or lower the signal;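 also: cell-surface uPAR protein level quantified by ELISA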
[16] = read-out: Vascular cell adhesion molecule 1 (VCAM1), VCAM1 (gene 7412); experiment: BSK_CASM3C_VCAM1: BioMAP Diversity Plus: CASM3C Assay for Vascular cell adhesion molecule 1 (VCAM1) Biomarker Activity (AID 2283055); conditions: primary human coronary artery smooth muscle cells; actives raise or lower the signal;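 also: VCAM-1 protein level quantified by ELISA on the cells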
[17] = read-out: Collagen III, COL3A1 (gene 1281); experiment: BSK_hDFCGF_CollagenIII: BioMAP Diversity Plus: hDFCGF Assay for Collagen III Biomarker Activity (AID 2283056); conditions: primary human foreskin fibroblasts; actives raise or lower the signal
Summary of the method: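 Cells: human foreskin fibroblasts, primary. Dosing followed by 24 h incubation, then ELISA for collagen III. Both increases and decreases scored relative to DMSO.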

[18] = read-out: Epidermal growth factor receptor (EGFR), EGFR (gene 1956); experiment: BSK_hDFCGF_EGFR: BioMAP Diversity Plus: hDFCGF Assay for Epidermal growth factor receptor (EGFR) Biomarker Activity (AID 2283057); conditions: primary human foreskin fibroblasts; actives raise or lower the signal
Summary of the method: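 hDFCGF system, primary human foreskin fibroblasts; compound 24 h; EGFR measured by ELISA; DMSO = negative control/baseline; bidirectional fitting.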

[19] = read-out: Interleukin-8 (IL8), CXCL8 (gene 3576); experiment: BSK_hDFCGF_IL8: BioMAP Diversity Plus: hDFCGF Assay for Interleukin-8 (IL8) Biomarker Activity (AID 2283058); conditions: primary human foreskin fibroblasts; actives raise or lower the signal
Summary of the method: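 IL-8 levels from compound-treated primary human fibroblasts were read by ELISA at 24 h, with DMSO serving as baseline for bidirectional fitting.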

[20] = BSK_hDFCGF_Proliferation: Cell Proliferation Assessment in the BioMAP Diversity Plus: hDFCGF Assay (AID 2283059); conditions: primary human foreskin fibroblasts;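 also: curves fitted for both rise and fall of signal versus DMSO baseline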
Summary of the method: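 This proliferation readout used SRB total-protein staining of human foreskin fibroblasts […], normalized to DMSO with bidirectional curve fitting.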

Measured: AC50

CCN(CC)C(=S)SSC(=S)N(CC)CC
active: [2] 7.46 µM | [3] 20 µM | [4] 31.2 µM | [5] 24.4 µM | [6] 35.4 µM | [7] 31.6 µM | [8] 12.8 µM | [9] 33.3 µM | [10] 28.8 µM | [11] 31.4 µM | [12] 5.26 µM | [13] 20 µM | [14] 1.67 µM | [15] 31.1 µM | [16] 30.6 µM | [17] 4.78 µM | [19] 2.81 µM | [20] 1.41 µM
inactive: [1] | [18]

OC(CCl)CCl
inactive: all assays above

O=S1(=O)CCCO1
inactive: all assays above

O=c1[nH]cnc2c1ncn2[C@H]1CC[C@@H](CO)O1
not listed: [5]
inactive: all other assays above

OCC(CO)(CO)CO
inactive: all assays above

COS(C)(=O)=O
inactive: all assays above

OC(Cn1cncn1)(Cn1cncn1)c1ccc(F)cc1F
inactive: all assays above

c1ccc(C(O[C@@H]2CCCN(CCc3ccc4c(c3)OCO4)C2)c2ccccc2)cc1
active: [6] 17.3 µM | [8] 32.5 µM | [14] 26 µM | [17] 5.39 µM
not listed: [18] | [20]
inactive: all other assays above

CCc1cccc(CC)c1N
inactive: all assays above

CCCCN1C(=O)[C@@H]([C@H](O)C2CCCCC2)NC(=O)C12CCN(Cc1ccc(Oc3ccc(C(=O)O)cc3)cc1)CC2
active: [6] 9.69 µM | [8] 18.3 µM | [14] 31.2 µM | [20] 20 µM
not listed: [17]
inactive: all other assays above

COc1cc(C(C)C)c2c(c1)S(=O)(=O)N(COc1cc(=O)n3cccc(OCCN4CCCCC4)c3n1)C2=O
active: [2] 3 µM | [6] 3.65 µM | [8] 6.18 µM | [14] 6.1 µM | [16] 5 µM | [20] 5.44 µM
inactive: all other assays above

c1ccc2cc3ccccc3cc2c1
inactive: all assays above

CC(C)C(=O)Nc1ccc([N+](=O)[O-])c(C(F)(F)F)c1
active: [6] 4.78 µM | [17] 31.7 µM
inactive: all other assays above

Cc1ccc(S(=O)(=O)NC(=O)NN2CCCCCC2)cc1
inactive: all assays above

CCCOc1ccc(S(=O)(=O)N2CCN(CC)CC2)cc1-c1nc2c(CC)n(Cc3ccccn3)nc2c(=O)[nH]1
active: [4] 3.97 µM
inactive: all other assays above

CCCCC(CC)C(=O)OCCOCCOCCOC(=O)C(CC)CCCC (stereo not given)
active: [12] 20 µM | [17] 20 µM | [20] 11 µM
inactive: all other assays above

NC(N)=O
not listed: [5]
inactive: all other assays above

CCCCCCOC(=O)CC(CC(=O)OCCCCCC)(OC(=O)CCC)C(=O)OCCCCCC
inactive: all assays above

CCCCCCCCCCCCCCO
active: [5] 31.3 µM | [6] 32.3 µM | [7] 32.4 µM | [8] 38 µM | [9] 29.5 µM | [10] 31 µM | [11] 30.2 µM | [12] 31.5 µM | [13] 31.5 µM | [14] 28.3 µM | [15] 33.3 µM | [16] 20 µM | [17] 11 µM | [19] 33.3 µM | [20] 12.2 µM
inactive: [1] | [2] | [3] | [4] | [18]

CC(C)CCCCCCOC(=O)C1CCCCC1C(=O)OCCCCCCC(C)C (stereo not given)
inactive: all assays above

OCCC(F)(F)C(F)(F)C(F)(F)C(F)(F)F
inactive: all assays above

NCC(F)(F)C(F)(F)C(F)(F)C(F)(F)F
inactive: all assays above

NC(=O)NN=Cc1ccc([N+](=O)[O-])o1
active: [20] 27.8 µM
inactive: all other assays above

O=C(O)c1ccc2c(c1)nc(C(=O)NC1CCN(C3CC3)CC1)n2Cc1cc(-c2ccc(Cl)s2)on1
inactive: all assays above

Nc1ccn([C@@H]2O[C@H](CO)[C@@H](O)[C@@H]2O)c(=O)n1
active: [8] 0.148 µM | [20] 0.615 µM
inactive: all other assays above

CC1(C)C(=O)N(Cl)C(=O)N1Cl
inactive: all assays above

O=C(Cl)C(F)(F)C(F)(F)C(F)(F)C(=O)Cl
inactive: all assays above

C=CN1CCCC1=O
inactive: all assays above

O=C(O)c1cccc(C(=O)O)c1
active: [13] 0.357 µM
inactive: all other assays above
